Rows were chosen to be rich in hits. Some 3.4% of all compounds tested hit in one or more screens of this group.
MEKK2 WT-MEK5: raises or lowers MEK5 binding to wildtype human MEKK2 PB1 domain; AID 1531; bead flow cytometry, Alexa488-MEK5 binding to MEKK2 WT; actives lie on both sides; Q9Y2U5; hit rate 1.1% among 290,000; binding response (% of control), % at 10 µM; in the data active = binding response below about 67% or above about 130%
ANO1 activ: activators or potentiators of mouse TMEM16A chloride channel; HEK293 TMEM16A/YFP-H148Q/I152L, iodide quench fluorescence; active compounds read low; B-score at 10 µM; hit rate 0.3% among 340,000; AID 623877;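 active = fluorescence-ratio B-score plate-corrected deviation score at least 3 library SD below zero, with starting fluorescence score within 5 deviations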;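 note: channel opened by trigger with iodide after compound preincubation; score built on the fluorescence ratio of max minus min over baseline; more negative score means more quench and so TMEM16A activation or potentiation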
ANO1 block: mouse TMEM16A channel inhibition, primary screen | HEK293 TMEM16A/YFP iodide influx fluorescence, ionomycin | hit rate 1.2% among 310,000 | normalized B-score (activity score, 25-100; higher = stronger inhibition) at 10 µM | Q8BHY3;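 active = ratio plate-corrected score three or more library SD toward inhibition, starting fluorescence score within five deviations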;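 note: score derived from kinetic fluorescence span divided by baseline fluorescence per well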
NTR1 ag: NTR1 (human) agonism | activation, % at 20 µM | NTR1-U2OS beta-arrestin-GFP spot imaging, agonist mode | P30989 | hit rate 0.17% among 330,000;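 active = activation at or above 40% of the spot to cytoplasm intensity ratio, with at least 20 cells analyzed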;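 note: 0% = DMSO without peptide and 100% = 100 nM NTR1 peptide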
MEKK3 PB1 HTS: raises or lowers MEK5 binding to the human MEKK3 PB1 domain; hit rate 1.4% among 290,000; binding response (% of control), % at 10 µM; Q99759; bead-based flow cytometry, Alexa488-MEK5 binding to MEKK3; actives lie on both sides; 0 = blocked by unlabeled MEK5, 100 = vehicle;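 active = binding response more than 3 SD above or below the average of its plate-row segment, actives on both sides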;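 note: Alexa488 bead fluorescence after subtracting the streptavidin-only scavenger bead signal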
Target sequence (Q99759 whole entry, looked up, the tested form may be a part): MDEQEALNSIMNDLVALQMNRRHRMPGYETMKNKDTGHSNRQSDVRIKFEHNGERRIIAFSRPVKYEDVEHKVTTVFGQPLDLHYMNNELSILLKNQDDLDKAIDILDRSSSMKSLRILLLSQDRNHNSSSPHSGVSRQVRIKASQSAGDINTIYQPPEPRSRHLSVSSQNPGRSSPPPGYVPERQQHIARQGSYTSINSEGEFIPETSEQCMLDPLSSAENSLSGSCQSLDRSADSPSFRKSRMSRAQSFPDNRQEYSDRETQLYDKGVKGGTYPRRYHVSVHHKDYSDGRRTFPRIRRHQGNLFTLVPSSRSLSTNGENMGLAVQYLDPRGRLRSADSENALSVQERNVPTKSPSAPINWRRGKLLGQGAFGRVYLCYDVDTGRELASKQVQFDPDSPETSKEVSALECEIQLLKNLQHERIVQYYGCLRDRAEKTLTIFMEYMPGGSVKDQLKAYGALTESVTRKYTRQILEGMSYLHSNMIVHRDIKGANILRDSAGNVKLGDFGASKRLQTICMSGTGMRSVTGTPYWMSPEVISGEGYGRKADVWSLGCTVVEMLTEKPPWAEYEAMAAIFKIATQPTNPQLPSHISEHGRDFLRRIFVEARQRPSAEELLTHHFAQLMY
MEKK2mut PB1 HTS: signal of MEK5 binding to mutant human MEKK2 PB1 domain; bead flow cytometry, Alexa488-MEK5 binding to MEKK2 mutant; percent response, % at 10 µM; hit rate 0.35% among 290,000; AID 1530; in the data active = percent response above about 24%, passing the limit was not always enough
MEKK2wt confirm: raises or lowers MEK5 binding to wildtype human MEKK2, retest | shares compounds with MEKK3 PB1 HTS | bead flow cytometry, Alexa488-MEK5 binding to MEKK2 WT; actives lie on both sides | binding response (% of control), % at 10 µM | hit rate 2.4% among 5,900; in the data active = binding response below about 16% or above about 210%; inactive = in between
MEKK2mut-MEK5: signal of MEK5 binding to mutant human MEKK2, retest; shares compounds with MEKK3 PB1 HTS; bead flow cytometry, Alexa488-MEK5 binding to MEKK2 mutant; percent response, % at 10 µM; hit rate 2% among 5,900; in the data active = percent response mostly above about 71%, no sharp cut-off; inactive = mostly below about 38%;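 note: higher means compound restores mutant binding toward wildtype level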
MEKK3-MEK5 inh: confirmation of inhibitors of MEK5 binding to human MEKK3; shares compounds with MEKK3 PB1 HTS; bead flow cytometry, Alexa488-MEK5 binding to MEKK3; active compounds read low; binding response (% of control), % at 10 µM; hit rate 1.8% among 5,900;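 active = binding response below 72% of control, or above a set upper limit, though filed actives all read lower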;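 note: 100% = DMSO only wells and 0% = binding blocked by excess unlabeled MEK5; lower values mean stronger disruption of MEK5 binding to MEKK3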
* = called active by the depositor; [ ] = remark or other dose.

COc1ccc(-c2cn3cccnc3n2)cc1NC(=O)c1cc(OC)c(OC)c(OC)c1 was read as MEKK2 WT-MEK5 27*[inhibitor], ANO1 activ inactive, ANO1 block inactive, NTR1 ag 2, MEKK3 PB1 HTS 20*[inhibitor], MEKK2mut PB1 HTS -21, MEKK2wt confirm 100, MEKK2mut-MEK5 -3 and MEKK3-MEK5 inh 97.
`CN(c1ccccc1)S(=O)(=O)c1cccc(NC(=O)c2nn(C)c(=O)c3ccccc23)c1` gave ANO1 activ inactive and NTR1 ag 6.
Screening Cc1ccc(NC(=O)c2ccccc2NS(=O)(=O)c2ccc(Cl)s2)cc1 returned MEKK2 WT-MEK5 90, ANO1 activ inactive, ANO1 block inactive, NTR1 ag 8, MEKK3 PB1 HTS 92 and MEKK2mut PB1 HTS -3.
COc1cc(C2SC(C)C(=O)N2CCc2ccccc2)cc(OC)c1OC (stereo unspecified) was read as MEKK2 WT-MEK5 100, ANO1 activ inactive, ANO1 block inactive, NTR1 ag 0, MEKK3 PB1 HTS 100 and MEKK2mut PB1 HTS 0.
Screening COc1ccccc1NC1=NCC(=O)N1Cc1ccccc1 returned MEKK2 WT-MEK5 58, ANO1 activ inactive, ANO1 block inactive, NTR1 ag -1, MEKK3 PB1 HTS 58, MEKK2mut PB1 HTS 47*, MEKK2wt confirm 102, MEKK2mut-MEK5 0 and MEKK3-MEK5 inh 100.
`Cc1ccc2cccc(S(=O)(=O)NC3CCS(=O)(=O)C3)c2n1` (stereo unspecified) gave MEKK2 WT-MEK5 -1.0*[inhibitor], ANO1 activ inactive, ANO1 block inactive, NTR1 ag 0, MEKK3 PB1 HTS 2.0*[inhibitor], MEKK2mut PB1 HTS -26, MEKK2wt confirm 107, MEKK2mut-MEK5 9 and MEKK3-MEK5 inh 110.
COc1ccccc1NC(=O)CSCC(=O)N1c2ccccc2CCc2ccccc21 was read as MEKK2 WT-MEK5 102, ANO1 activ inactive, ANO1 block inactive, NTR1 ag 1, MEKK3 PB1 HTS 103 and MEKK2mut PB1 HTS 1.
`CCOC(=O)c1[nH]c(CN2CCN(c3ccc(OC)cc3)CC2)c(C(=O)OCC)c1C` gave MEKK2 WT-MEK5 105, ANO1 activ inactive, ANO1 block inactive, NTR1 ag 5, MEKK3 PB1 HTS 101 and MEKK2mut PB1 HTS 4.
COc1ccc(-c2cc(C#N)nc(N3CCNCC3)n2)cc1 was read as MEKK2 WT-MEK5 215*, ANO1 activ inactive, ANO1 block inactive, NTR1 ag 4, MEKK3 PB1 HTS 84, MEKK2mut PB1 HTS 57*, MEKK2wt confirm 223*, MEKK2mut-MEK5 71* and MEKK3-MEK5 inh 95.
Screening COc1ccccc1NS(=O)(=O)c1cc(NC(=O)c2sc3cc(Cl)ccc3c2Cl)ccc1C returned MEKK2 WT-MEK5 95, ANO1 activ inactive, ANO1 block inactive, NTR1 ag -1, MEKK3 PB1 HTS 99 and MEKK2mut PB1 HTS -2.
Screening Cc1sc2nc(CSc3ccc([N+](=O)[O-])c(C(F)(F)F)c3)[nH]c(=O)c2c1C returned MEKK2 WT-MEK5 92, ANO1 activ inactive, ANO1 block inactive, NTR1 ag 1, MEKK3 PB1 HTS 97 and MEKK2mut PB1 HTS -3.
`Cc1ccc([C@@H]2[C@@H]3C(=O)N(c4ccccc4)C(=O)[C@@H]3[C@]3(C)C(=O)N(Cc4ccc(-c5ccccc5)cc4)CC(=O)N23)o1` gave MEKK2 WT-MEK5 104, ANO1 activ inactive, ANO1 block inactive, NTR1 ag 1, MEKK3 PB1 HTS 102 and MEKK2mut PB1 HTS 8.

Screens from PubChem BioAssay.
